Values joined by “and” are separate entries in the source; they are usually repeats but may differ in a detail not shown here. Identical values can stand only once. Active and inactive are the calls of the source.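 The calls were made as follows, unless noted: active = compounds whose cell count with miR-34 switched on is under 0.7 times the count with it off; inactive = the rest.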

Assay [1] is described as follows: liver-stage malaria parasite growth inhibition, primary screen, cell-based, HepG2, luciferase luminescence, HepG2 viability (AID 624349; in the data active = parasite load remaining mostly below about 12%, no sharp cut-off; inactive = mostly above about 10%;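 also: 100% = mean of DMSO negative control wells on the same plate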). The conditions noted are these: P. berghei liver stage in HepG2, luciferase luminescence, concentration not given here; parasite load remaining: stronger effect = lower value; viability: measured here: HepG2 viability without parasites.
The nature of assay [2]: stimulators of nuclear beta-catenin in C2C12, primary screen, imaging, WNT3A-conditioned medium, mouse C2C12, NPC library (AID 1117326; in the data active = nuclear beta-catenin stimulation mostly above about 4.2%, no sharp cut-off; inactive = mostly below about 10%). The conditions noted are these: stronger effect = higher value.
Assay [3] in a line: stimulators of insulin release from INS-1E, primary screen, cell-based, 5 mM glucose, NPC library (AID 1117329;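 active = compound raises insulin release from rat beta cells at 5 mM glucose, no numeric limit stated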). As to conditions: rat INS-1E insulin secretion, at 10 µM, stronger effect = higher value.
The nature of assay [4]: growth inhibition of GSK3B-pretreated HCT116 cells – cell-based, CellTiter-Glo, 0.2 to 20 µM (AID 1117336;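 active = compounds lowering colon cancer cell viability after pretreatment blocking the GSK3B kinase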). The conditions noted are these: HCT116 viability after GSK3B inhibitor, at 20 µM, stronger effect = higher value. (In ATP-based viability assays light output follows the ATP content of the culture.)
The nature of assay [5]: inhibition of endothelial tube formation, primary screen, imaging, VEGF stimulated, CD31 staining, tube area, NPC library (AID 1117340;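 active = compound that reduces growth-factor-driven endothelial tube area in a mixed cell culture, no cutoff stated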). The conditions noted are these: VEGF-stimulated ADSC/ECFC co-culture, at 10 µM, stronger effect = higher value.
Assay [6] is described as follows: glucagon-like peptide 1 release enhancers, primary assay, NCI-H716 cell line, NPC library (AID 1117341;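 active = compound raises GLP1 secretion from the human gut endocrine cells, with no numeric limit stated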). The conditions noted are these: NCI-H716 cells, at 10 µM, stronger effect = higher value.
Assay [7] in a line: HCT116 colon cancer cell growth inhibition, primary screen, CellTiter-Glo luminescence, NPC library (AID 1117342;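 active = compounds that lower survival of HCT116 colon cancer cells in the luminescence readout, no numeric limit stated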). The conditions noted are these: at 20 µM (top of the series).
The nature of assay [8]: CellTiter-Glo luminescent readout of SW480 viability loss, NPC library primary (AID 1117343;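 active = compounds that lower viability of the colon cancer cells in the luminescence readout, with no numeric limit stated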). The conditions noted are these: CellTiter-Glo luminescence; at 20 µM (top of the series) unless noted.
A short description of assay [9]: decreased DLD-1 cellular survival, CellTiter-Glo luminescent readout, NPC compound collection, primary HTS (AID 1117346;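 active = compounds that lower survival of DLD-1 colon cancer cells in the luminescence readout, no cutoff given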). The conditions noted are these: DLD-1 viability, CellTiter-Glo luminescence; at 20 µM (top of the series).
Assay [10] can be described thus: sensitizers of A549 cells to miR-34 induction, primary screen, imaging, A549 dox-inducible miR-34, nuclei and caspase counts (AID 1347080). As to conditions: A549 miR-34 inducible, Hoechst nuclei count, 48 h.
Assay [11] is described as follows: survival rescue of mitochondrial mutant cells in low glucose, primary screen, MELAS cybrids, Rieske KO mouse fibroblasts, CellTiter-Glo (AID 1508586;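 active = mean z-score across replicates of 1.96 or higher in either the MELAS or the Rieske mutant cell line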;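 also: z relative to plate mean and SD of compound and empty wells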).
Assay [12] has as its target NAD(+) hydrolase SARM1 (Homo sapiens) (UniProt Q6SZW1). In words: SARM1 TIR NADase inhibitors, cell lysate, NAD-Glo luminescence (AID 1508614;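 active = compound whose remaining NAD level is above about 45 nM, limit read from the data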;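 also: higher remaining NAD means stronger inhibition of SARM1 NADase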). The conditions noted are these: SAM-TIR HEK293T lysate NADase, at 1 µM, stronger effect = higher value.
Assay [13] can be described thus: viability rescue of complex I mutant cybrids, primary screen, cell-based, galactose medium, ATP luminescence (AID 1645843;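 active = z-score of at least 1.8 in each of two replicates, scored against plate mean and spread of sample wells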;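 also: positive z means more ATP and so rescue of galactose-driven cybrid death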). The conditions noted are these: complex I mutant cybrid cells, 72 h, stronger effect = higher value.
Setting [14] is: stronger effect = lower value, cell number ratio, induced over uninduced.
The mark [15] stands for this setting: measured here: relative caspase fold change +Dox/-Dox.
The mark [16] stands for this setting: measured here: total cells with miR-34 induction, stronger effect = lower value.
Setting [17] is: measured here: total cells without miR-34 induction.
The mark [18] stands for this setting: MELAS cybrid survival, CellTiter-Glo 48 h, stronger effect = higher value.
[19] abbreviates: Rieske KO mouse fibroblast survival, CellTiter-Glo 72 h.

Chain of NAD(+) hydrolase SARM1 (Homo sapiens) (Q6SZW1 whole entry, looked up): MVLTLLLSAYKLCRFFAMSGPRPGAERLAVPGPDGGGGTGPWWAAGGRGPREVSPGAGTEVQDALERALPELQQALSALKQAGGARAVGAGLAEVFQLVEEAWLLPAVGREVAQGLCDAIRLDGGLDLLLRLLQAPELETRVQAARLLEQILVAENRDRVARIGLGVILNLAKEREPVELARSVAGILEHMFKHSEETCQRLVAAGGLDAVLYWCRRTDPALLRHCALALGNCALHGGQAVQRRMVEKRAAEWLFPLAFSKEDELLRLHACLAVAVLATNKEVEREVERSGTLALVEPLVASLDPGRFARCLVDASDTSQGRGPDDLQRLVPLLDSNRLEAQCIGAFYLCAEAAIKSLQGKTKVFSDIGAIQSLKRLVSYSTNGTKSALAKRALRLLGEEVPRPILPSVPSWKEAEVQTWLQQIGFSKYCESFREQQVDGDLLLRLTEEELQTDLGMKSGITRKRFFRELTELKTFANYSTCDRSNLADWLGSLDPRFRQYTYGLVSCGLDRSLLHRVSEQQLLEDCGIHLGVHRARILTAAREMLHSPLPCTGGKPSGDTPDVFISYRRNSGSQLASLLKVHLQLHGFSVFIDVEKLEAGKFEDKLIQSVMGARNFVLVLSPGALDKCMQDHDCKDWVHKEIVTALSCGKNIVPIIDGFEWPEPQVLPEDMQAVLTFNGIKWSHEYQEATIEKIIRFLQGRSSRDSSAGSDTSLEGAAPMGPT

One may read the viability as a read-out of living cells in per cent, often relative to untreated cells. For `CC(C)(C)NC[C@H](O)COc1cccc2c1CCCC2=O`, the parasite load remaining in [1] was 68.1% (inactive). Further, the viability in assay [1] worked out at 89.1%. The nuclear beta-catenin stimulation in [2] (at 10 µM) was 0% (inactive); in assay [2] (stimulation, at 2 µM), 0.3%. Further, the insulin secretion stimulation in assay [3] is 3.7% (inactive). Also, the viability decrease in [4] is 17.1% (inactive). The tube area decrease in [5] is 1% (inactive). In assay [6], the GLP1 secretion stimulation was 8.6% (inactive). In addition, the inhibition of viability in assay [7] is 13.8% (inactive). Further, the viability decrease (inhibition) in assay [8] is -11.3% (inactive); in assay [9], 2.7% (inactive). Moreover, the fold change in assay [10] (setting [14]) is 0.883 (inactive); in [10] (setting [15]) it was 1.03. The cell count in assay [10] (setting [16]) was determined as 9340; in assay [10] (setting [17]), 10600. Besides, the z-score is 0.581 (inactive) in [11] (setting [18]) and 0.045 in assay [11] (setting [19]). Further, the remaining NAD in assay [12] was 10 nM (inactive).

For `Cc1ncc(C[n+]2csc(CCO)c2C)c(N)n1`, in [1], the parasite load remaining was 161% (inactive) and 60.9% (inactive). Moreover, the viability in assay [1] is 98.2% and 74.9%. Moreover, the nuclear beta-catenin stimulation in [2] (at 10 µM) is -1.9% (inactive); in assay [2] (stimulation, at 2 µM) it was -0.8%. In addition, the insulin secretion stimulation in assay [3] was 3.8% (inactive). In addition, the viability decrease in assay [4] is -12.9% (inactive). Moreover, the tube area decrease in [5] is -6.7% (inactive). In addition, in assay [6], the GLP1 secretion stimulation was -1.3% (inactive). Besides, the inhibition of viability in assay [7] is 5% (inactive). In addition, the values for the viability decrease (inhibition) in [8] and in assay [9] were 7.9% (inactive) and 1.8% (inactive), respectively. Further, the fold change was 0.836 (inactive) in assay [10] (setting [14]) and 1.04 in assay [10] (setting [15]). The figures for the cell count in assay [10] (setting [16]) and in assay [10] (setting [17]) were 8780 and 10500, respectively. The z-score is 0.823 (inactive) in assay [11] (setting [18]) and 0.201 in assay [11] (setting [19]). The remaining NAD in assay [12] is 10 nM (inactive).

As to `CCCC(=O)OCOC(=O)C1=C(C)NC(C)=C(C(=O)OC)C1c1cccc(Cl)c1Cl` (stereo not drawn), the nuclear beta-catenin stimulation was 15.7% (inactive) in assay [2] (at 10 µM) and 12.3% in assay [2] (stimulation, at 2 µM). For the same molecule, the insulin secretion stimulation in [3] was 3.9% (inactive). For the same molecule, the viability decrease in assay [4] was -9.1% (inactive). In [5], the tube area decrease was -4.1% (inactive). Further, the GLP1 secretion stimulation in [6] is 5.1% (inactive). Further, in assay [7], the inhibition of viability is 25.4% (inactive). For the same molecule, the viability decrease (inhibition) in [8] was 6.5% (inactive); in assay [9], 14.3% (inactive). The fold change in [10] (setting [14]) is 0.959 (inactive) and 0.978 (inactive); in assay [10] (setting [15]), 0.415 and 0.463. In addition, the cell count is 8260 and 7700 in [10] (setting [16]); 8610 and 7870 in assay [10] (setting [17]). The z-score in assay [11] (setting [18]) is 0.611 (inactive) and -0.319 (inactive); in [11] (setting [19]), -0.278 and 0.00408; in assay [13], -1.31 (inactive).

Take `CCOc1ccccc1OCCN[C@H](C)Cc1ccc(OC)c(S(N)(=O)=O)c1`: in assay [1], the parasite load remaining is 30.6% (inactive). Besides, in [1], the viability was 71%. For the same molecule, the nuclear beta-catenin stimulation is 0.2% (inactive) in assay [2] (at 10 µM) and 3% in [2] (stimulation, at 2 µM). Also, the insulin secretion stimulation in assay [3] is 1.6% (inactive). In addition, in assay [4], the viability decrease was 4.2% (inactive). In addition, the tube area decrease in assay [5] was -2.4% (inactive). Besides, the GLP1 secretion stimulation in [6] is 2.3% (inactive). In assay [7], the inhibition of viability was 4.1% (inactive). Besides, the viability decrease (inhibition) in [8] was 6.6% (inactive); in assay [9], 5.8% (inactive). The fold change was 0.868 (inactive) in assay [10] (setting [14]) and 1.51 in assay [10] (setting [15]). The cell count in assay [10] (setting [16]) amounted to 9140; in assay [10] (setting [17]), 10500. Further, the z-score in assay [11] (setting [18]) was -0.622 (inactive); in [11] (setting [19]), -1.24; in assay [13], -0.32 (inactive). Also, the remaining NAD in assay [12] is 10 nM (inactive).

With `NCCC(O)(P(=O)(O)O)P(=O)(O)O`, the parasite load remaining in assay [1] is 25.4% (inactive). Besides, the viability in assay [1] worked out at 75%. Also, the nuclear beta-catenin stimulation is 1.8% (inactive) in assay [2] (at 10 µM) and -0.1% in assay [2] (stimulation, at 2 µM). Besides, the insulin secretion stimulation in assay [3] is -3.4% (inactive). In addition, the viability decrease in assay [4] was -16% (inactive). For the same molecule, the tube area decrease in assay [5] is 8.2% (inactive). Moreover, the GLP1 secretion stimulation in assay [6] is 1.4% (inactive). Further, the inhibition of viability in assay [7] was -1.9% (inactive). The viability decrease (inhibition) was 16.6% (inactive) in assay [8] and -6.8% (inactive) in assay [9]. The fold change in assay [10] (setting [14]) was 0.878 (inactive); in assay [10] (setting [15]) it was 1.25. The cell count came out at 9450 in assay [10] (setting [16]) and 10800 in assay [10] (setting [17]). The z-score in assay [11] (setting [18]) was 0.361 (inactive); in assay [11] (setting [19]) it was -0.434; in assay [13], 0.62 (inactive).

`O=c1[nH]c(=O)c2[nH]c(=O)[nH]c2[nH]1`: the nuclear beta-catenin stimulation in assay [2] (at 10 µM) was -2.4% (inactive); in assay [2] (stimulation, at 2 µM), -1.6%. The insulin secretion stimulation in assay [3] was -0.2% (inactive). Also, the viability decrease in [4] was -5.9% (inactive). In addition, the tube area decrease in [5] is 8.1% (inactive). In assay [6], the GLP1 secretion stimulation is -2.2% (inactive). In [7], the inhibition of viability is -5.8% (inactive). Moreover, the results for the viability decrease (inhibition) in assay [8] and in assay [9] were -9.2% (inactive) and 9.1% (inactive), respectively. For the same molecule, the values for the fold change in [10] (setting [14]) and in [10] (setting [15]) were 0.877 (inactive) and 0.666, respectively. Moreover, the results for the cell count in [10] (setting [16]) and in assay [10] (setting [17]) were 8320 and 9490, respectively. Moreover, the z-score was 0.618 (inactive) in assay [11] (setting [18]), 0.253 in [11] (setting [19]) and 0.705 (inactive) in assay [13].

For the molecule `CC(=O)OCC(=O)[C@@]1(O)CC[C@H]2[C@@H]3CCC4=CC(=O)C=C[C@]4(C)[C@@]3(F)[C@@H](O)C[C@@]21C`, the parasite load remaining in [1] is 53.1% (inactive) and 126% (inactive). In assay [1], the viability was 50.3% and 103%. Further, the nuclear beta-catenin stimulation in assay [2] (at 10 µM) is 0.8% (inactive); in [2] (stimulation, at 2 µM), 0%. The insulin secretion stimulation in assay [3] is -2.1% (inactive). Moreover, in assay [4], the viability decrease was 9.45% (inactive). Also, the tube area decrease in assay [5] is -21.7% (inactive). The GLP1 secretion stimulation in assay [6] is 3.3% (inactive). Besides, the inhibition of viability in assay [7] was -4.3% (inactive). Further, the viability decrease (inhibition) in [8] was 42.5% (inactive); in [9] it was 23% (inactive). In addition, the fold change in [10] (setting [14]) was 0.893 (inactive); in assay [10] (setting [15]), 1.25. In addition, the cell count is 4910 in assay [10] (setting [16]) and 5500 in assay [10] (setting [17]). In addition, the z-score was -1.23 (inactive) in assay [11] (setting [18]) and 0.0318 in [11] (setting [19]). Also, in assay [12], the remaining NAD is 10 nM (inactive).
